Screens: PubChem, National Center for Advancing Translational Sciences (NCATS)
Only some compounds are listed: those with a hit (about 2.4% of all), similar ones and a draw of the others.
D2 PAM-1 = potentiates the human D2 dopamine receptor allosterically; DiscoveRx D2 beta-arrestin cells, luminescence, 90 min; 100% = 57 uM dopamine signal; AID 624464; potentiation, % (concentration not given with the values); P14416; 0.23% of 360,000 active; in the data active means potentiation above about 50%; inconclusive means mostly about 30% to 49%
Target sequence (P14416 whole entry, looked up): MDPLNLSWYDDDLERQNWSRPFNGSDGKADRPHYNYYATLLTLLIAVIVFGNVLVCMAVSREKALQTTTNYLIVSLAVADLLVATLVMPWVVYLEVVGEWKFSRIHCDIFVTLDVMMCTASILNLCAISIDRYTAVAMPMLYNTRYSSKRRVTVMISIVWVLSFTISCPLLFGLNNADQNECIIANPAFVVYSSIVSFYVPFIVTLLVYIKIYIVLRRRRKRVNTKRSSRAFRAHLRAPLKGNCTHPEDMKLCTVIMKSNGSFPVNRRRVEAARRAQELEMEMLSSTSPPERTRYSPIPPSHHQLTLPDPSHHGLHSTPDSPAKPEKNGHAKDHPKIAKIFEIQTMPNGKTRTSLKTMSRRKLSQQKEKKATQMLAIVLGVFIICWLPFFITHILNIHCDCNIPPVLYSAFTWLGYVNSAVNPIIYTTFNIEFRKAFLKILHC
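PathHunter D2 cells, attached overnight at 37 deg C, received compound in DMSO plus dopamine at EC20 (50 nM final) for 90 min at 37 deg C. Beta-arrestin recruitment was read as luminescence after 1 h with detection reagent at ambient temperature.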
D2 antagonist = D2 dopamine receptor (human) antagonism. 2% of 340,000 active. inhibition, % at 10 µM. HEK293 TREx D2 cells, calcium flux, dopamine EC80. AID 485344. P14416; in the data active means inhibition above about 30%; inactive means below that, where a call was filed; further: 0% is about no effect
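Compounds are added to dye-loaded, induced HEK293 T-REx cells coupled to calcium release via D2; after a 3 min kinetic read an EC80 dopamine stimulus is given and fluorescence is recorded for 3 more min.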
D2 ag-1 = agonists of human D2 dopamine receptor. P14416. HEK293 T-REx D2 cells, calcium flux agonist mode. activation, % at 2 µM. 0.53% of 340,000 active. AID 485358;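 active means activation over 3 SD above normal in the single-dose calcium agonist read, cut at about 30% in these data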; further: 0% is about no effect
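Tetracycline-induced HEK293 T-REx cells with force-coupled D2 receptor, plated overnight at 30 C, loaded with no-wash calcium dye. After a 10 s baseline, compound was pin-added and calcium flux read kinetically for 180 s; calcium rises flagged agonists.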
D2 PAM-2 = positively modulates the human D2 dopamine receptor allosterically; P14416; HEK293 T-REx D2, calcium flux, EC20 dopamine potentiation; potentiation, % at 10 µM; 0.34% of 340,000 active; AID 485347;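 active means potentiation over 3 SD above the plate norm, cut at about 30% in these data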; further: 0% is about no effect
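Potentiation of an EC20 dopamine calcium response is measured in a force-coupled, tetracycline-inducible Hek293 Trex D2 line. Compound-only kinetic reads over 180 s flag agonists before dopamine addition.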
D2 ag-2 = human D2 receptor agonism in beta-arrestin assay; P14416; DiscoveRx PathHunter D2 beta-arrestin, luminescence, 90 min; 100% = 57 uM dopamine signal; activation, % (test concentration not listed); 0.084% of 360,000 active; in the data active means activation above about 40%; inconclusive means between about 15% and that limit
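DiscoveRx PathHunter D2 beta-arrestin cells (2,100/well) attached overnight, then compound-stimulated 90 min at 37 C in HBSS/10 mM HEPES/0.1% Tween-20 buffer; beta-galactosidase complementation read by luminescence after 1 h at ambient temperature. Dopamine 57 uM final (EC100) as control.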
An asterisk follows results filed as active; ? = inconclusive; nt = not tested or not shown; ! = not confirmed by another sample.

SMILES	D2 PAM-1	D2 antagonist	D2 ag-1	D2 PAM-2	D2 ag-2
COc1cc(NC(=O)NCCn2nnc3cc(S(=O)(=O)N(C)C)ccc32)cc(OC)c1OC	nt	nt	-0.4	3.5	nt
CN1C(=O)Cc2cc(S(=O)(=O)NCc3ccccc3Cl)ccc21	nt	nt	nt	-12.5	nt
O=C(CCn1c(=O)sc2ccccc21)NCc1cccs1	-14.3	32.2*	-0.6	-5.6	-1.1
O=C(Nc1ccc(S(=O)(=O)N2CCOCC2)cc1)C1CC(=O)N(c2ccc(F)cc2)C1 (stereo not given)	3.6	-5.1	-1.2	4.6	0.2
CCCCCn1c(=N)n(CC(O)COc2ccccc2OC)c2ccccc21 (stereo not given)	-3.4	32.4*!	-0.6	-9.8	-3.8
CN1CCC(NC(=O)c2cccc(Oc3ccccc3)c2)CC1	-37.9	69.8*	-0.8	-8.0	-3.6
COc1cccc(NC(=O)CN2C(=O)CSc3ccc(S(=O)(=O)N4CCCC4)cc32)c1	nt	nt	-1.6	-2.0	nt
N#C/C(=C\c1ccc(O)c([N+](=O)[O-])c1)C(=O)NCc1ccccc1	-22.9	4.1	-0.5	4.3	-6.2
CC1CCN(CCOc2ccc(OCc3ccccc3)cc2)CC1	-33.9	30.9*	2.0	-36.5	-10.5
O=S(=O)(c1ccc2c(c1)OCO2)N1CCN(c2nnnn2-c2ccccc2)CC1	-7.0	36.2*	0.7	25.6	-4.0
O=C(COC(=O)C1=NN(c2ccccc2)C(=O)CC1)NCc1ccccc1Cl	13.4	31.5*	-1.5	-5.0	-2.9
O=C(OCc1ccccc1)N1CCC2CC1c1ccc(N3CCNCC3)cc12 (stereo not given)	-1.4	nt	nt	nt	-10.6
CCc1cc(C(=O)O)c(NC(=O)c2cc(OC)c(OC)c(OC)c2)s1	12.1	-1.0	0.9	nt	3.3
Cc1cc(Oc2c(C(F)(F)F)oc3c(CN4CCC(C)CC4)c(O)ccc3c2=O)cc(C)c1Cl	nt	nt	-0.3	nt	nt
CN(CCNC(=O)CCCOc1cc(=O)n(C)c2ccccc12)Cc1ccccc1	-8.3	47.3*	-0.5	nt	-4.2
Cc1nnc2ccc(-c3ccc(NS(C)(=O)=O)cc3)nn12	1.1	32.6*	0.6	15.0	3.2
CSc1ncccc1C(=O)Nc1ccc(OC(F)(F)F)cc1	-1.4	-20.6	1.1	-4.0	-1.1
Cc1nc2nc(CNC(=O)c3cccc(F)c3)nn2c(C)c1CCC(=O)Nc1ccc(F)cc1	nt	nt	nt	-1.7	nt
COc1cc(/C=C2\SC(=O)N(Cc3ccc(F)cc3)C2=O)cc([N+](=O)[O-])c1O	-0.9	31.5*	-1.8	3.2	-2.5
Cc1ccc2[nH]c3c(c2c1)CNCC3	-22.2	2.8	0.8	-7.0	0.0
COc1cc(C)c(Cl)c(C)c1S(=O)(=O)NCc1cccnc1	-6.7	-21.9	0.6	31.7*	1.3
O=C(c1ccsc1)N1CCCC(N2CCN(c3ccccc3F)CC2)C1 (stereo not given)	-30.5	0.3	11.8	-10.9	1.2
COc1ccc(/C=N/N2C(=O)CSC2=S)cc1Br	-2.4	33.3*	8.0	-4.1	-1.8
O=C(NCC1CCCO1)c1cccc(Br)c1 (stereo not given)	2.2	-13.5	-0.3	-3.8	0.2
C=CCn1c(=NC(=O)c2ccccc2[N+](=O)[O-])sc2cc(S(C)(=O)=O)ccc21	71.1*	2.5	-1.4	13.5	?
SMILES	D2 PAM-1	D2 antagonist	D2 ag-1	D2 PAM-2	D2 ag-2
CN(CC(=O)Nc1cccc(F)c1)C(=O)c1cc([N+](=O)[O-])ccc1N1CCCCC1	-26.4	41.6*	-1.5	-0.4	-4.8
CC1=C(/C=C/C(C)=C/C=C/C(C)=C/C(=O)Nc2ccc(O)cc2)C(C)(C)CCC1	56.1*!	21.9	0.6	15.5	12.1
COc1cc2c(cc1OC)C1Cc3ccc(OC)c(OC)c3CN1CC2 (stereo not given)	-47.2	79.7*	5.0	-22.2	-3.6
CCCCCCn1c(COc2ccccc2F)nnc1SCC(=O)c1c(N)n(C)c(=O)n(C)c1=O	nt	-7.1	-1.3	31.6*	nt
O=C(Cn1cnc2c(nnn2-c2ccccc2)c1=O)NCc1ccco1	-2.0	39.9*	0.0	-9.7	-5.1
COc1ccc2c3c(cccc13)OC2=O	-0.6	4.6	-0.7	8.9	0.4
CCOc1ccc(CCNC(=O)CSc2nnnn2-c2ccccc2Cl)cc1OCC	nt	nt	1.0	-4.1	nt
COc1ccc(C(=O)NCC(=O)N2CC=C(c3ccccc3)CC2)cc1OC	-5.4	-6.6	0.4	-9.1	3.6
COc1ccc(/C=N/Nc2nc(-c3cccc(S(=O)(=O)N4CCCC4)c3)cs2)cc1OC	10.3	5.8	0.1	0.8	5.0
CSc1ccccc1NC(=O)c1cnc2scc(C)n2c1=O	-1.3	-5.4	-0.6	35.7*	0.5
O=C(CCN1CCN(c2ccccc2)CC1)c1ccc(Cl)cc1	-13.7	17.1	33.1*	-34.4	4.4
N#C/C(=C\c1ccc(N2CCOCC2)o1)C(=O)NCCc1ccccc1	-7.2	45.6*	20.7	3.1	6.3
COC(=O)CN1C(c2ccc(Cl)cc2)=Nc2ccc(Cl)cc2C1c1ccccc1 (stereo not given)	-31.0	48.9*	2.0	-16.1	0.2
O=C(NC1CCCCCCC1)c1cccnc1	-15.8	-1.4	-0.4	-1.7	-3.5
CC(C)(C)C(=O)COC(=O)CCc1nc2ccccc2[nH]c1=O	1.4	30.6*	0.6	10.6	3.3
CC1(C(=O)NCc2cccc(Cl)c2)Cc2c(-c3cccc(C(N)=O)c3)ccnc2O1 (stereo not given)	1.8	nt	nt	nt	6.1
CC1CCN(CCCNC(=O)COc2cc(=O)n(C)c3ccccc23)CC1	-9.8	34.1*	0.8	-16.6	-1.2
CC1=C(/C=C/C(C)=C/C=C/C(C)=C\C(=O)O)C(C)(C)CCC1	-5.0	nt	nt	nt	-1.1
Cc1ccc(CNC(=O)CN2C(=O)C3(SCC(=O)N3c3cc(C)cc(C)c3)c3ccccc32)cc1 (stereo not given)	nt	nt	nt	3.6	nt
O=C(Cc1ccccc1)Nc1ccc2c(c1)C(=O)N(CC1CCCO1)C2=O (stereo not given)	1.3	2.5	0.9	9.3	-1.8
CC(=O)O[C@]1(C(C)=O)CC[C@H]2[C@@H]3C=C(Cl)C4=CC(=O)[C@@H]5C[C@@H]5[C@]4(C)[C@H]3CC[C@@]21C	-5.0	39.6*	0.6	6.1	-2.9
Cc1ccc(OCC(=O)Nc2ccccc2C(=O)OCc2cc(=O)n3ccsc3n2)cc1	nt	nt	1.1	2.5	nt
CCOC(=O)C1CCCN(Cc2ccc(OCC)cc2)C1 (stereo not given)	-11.3	27.8	41.8*	-26.8	-1.9
CCc1nnc(NC(=O)CSc2nc3c([nH]c4ccccc43)c(=O)n2-c2cc(C)cc(C)c2)s1	nt	nt	nt	10.6	nt
CCc1ccccc1NC(=O)c1cnc2scc(C)n2c1=O	0.4	nt	nt	nt	-5.1
O=C(CSc1nnc(-c2ccc(Br)cc2)n1-c1ccccc1)c1ccccc1	nt	nt	0.3	nt	nt
Cc1cc(C)c2c(=O)[nH]c(SCC(=O)N(C)C)nc2n1	-2.0	-0.9	0.4	36.7*	-2.8
COc1ccc(OC)c(-c2cc(C(=O)NCc3ccc(Cl)cc3)no2)c1	-19.1	62.0*	1.2	-12.8	-2.6
